Experimental data published in PubChem BioAssay (Tox21).
Results filed as inconclusive are left out. The source made the active and inactive calls. The call rests on the fitted dose curve; in most records, active means well fitted activation curve with a large enough effect in the repeat runs; inconclusive means weak or mixed curves; inactive means flat fitted curve, though single readings scatter.

Test: A CellTox Green Cytotoxicity Assay to monitor cytotoxicity in HEK293 cells - 8 hour (AID 1224884); further: nearly all actives have a fitted effect of over 35% in size
Conditions: CellTox Green fluorescence; series mostly up to 76.8 µM; cytotoxicity increase: at the top concentration
Text: National Center for Advancing Translational Sciences [NCATS]
NIH Chemical Genomics Center [NCGC]
U.S. Environmental Protection Agency [EPA]
National Institutes of Environmental Health Sciences [NIEHS]
National Toxicology Program [NTP]
Cell-based models are critical for drug discovery. Determining the natural cytotoxic effects resulting from test compounds is an essential research activity. A CellTox Green Cytotoxicity Assay to monitor cytotoxicity in real time of continues cell culture during 40 hours of the compound treatment was used to screen Tox21 10K library compounds in Hek293 cells. CellTox Green Cytotoxicity Assay is a nonlytic, homogeneous, biofluorescent method to measure cytotoxicity in cell culture after experimental manipulation. The assay system uses a proprietary asymmetric cyanine dye that is excluded from viable cells but preferentially stains the dead cell's DNA. […] Viable cells produce no appreciable increases in fluorescence. Therefore, the fluorescence signal produced by the binding interaction with dead cell DNA is proportional to cytotoxicity.
The mixture of Hek293 cell suspension and reagents were dispensed at 600cells/6 ul/well in 1536-well tissue culture treated black solid bottom plates using a Multidrop dispenser. After the assay plates were incubated at a 37 C/5% CO2 incubator for 5 hours, 23 nL of compounds dissolved in DMSO, positive and negative controls was transferred to the assay plate by a pintool work station. The plates were incubated at 37 C for 40 hours. The fluorescence intensity were measured at 0h, 8h, 16h, 24h, 32h and 40h time points using ViewLux plate reader during compound treatment.
On the % scale 0 is the no-effect control and ±100 the full control effect; potency means the concentration at half of the fitted maximal effect.

SMILES | cytotoxicity increase | Potency
CC(=O)Oc1ccc(C2(c3ccc(OC(C)=O)cc3)C(=O)Nc3ccccc32)cc1 | -11% [at 35.3 µM] (inactive) | –
Cc1ccc2ccc3cccc4ccc1c2c34 | 4.6% (inactive) | –
CCc1c(C(=O)O)c(=O)cnn1-c1ccc(Cl)cc1 | -4.6% (inactive) | –
COc1cccc(O)c1 | -10.2% (inactive) | –
CCCCN(CCCC)CCC(O)c1cc2c(Cl)cc(Cl)cc2c2cc(C(F)(F)F)ccc12 (stereo not given) | -0.643% [at 35.3 µM] (inactive) | –
CCOC(=O)C1=C(C)NC(C)=C(C(=O)OCC)C1c1ccccc1/C=C/C(=O)OC(C)(C)C | -0.4% [at 35.3 µM] (inactive) | –
CO[Si](CCCNCCNCCN)(OC)OC | 11.3% (inactive) | –
CC=O | – | 57.5 µM (active)
C=CC(=O)OCCN(CC)CC | -0.148% (inactive) | –
Clc1cccnc1 | 2.73% (inactive) | –
Cc1cn[nH]c1 | -9.55% [at 35.3 µM] (inactive) | –
CCCCCCCCCCc1ccccc1 | -2.78% (inactive) | –
CCCCCCCCCC(=O)N(C)C | 26.3% (inactive) | –
CC(=O)OC(OC(C)=O)c1ccc([N+](=O)[O-])o1 | 13.5% (inactive) | –
C=C(C)CCCC | 3.05% (inactive) | –
CCN(CC)CCNc1ccc(CO)c2sc3ccccc3c(=O)c12 | -12.6% [at 35.3 µM] (inactive) | –
C#CC(O)CCC (stereo not given) | -1.41% (inactive) | –
CC(NCCC(c1ccccc1)c1ccccc1)c1ccccc1 (stereo not given) | 18.3% [at 35.3 µM] (inactive) | –
O=S(O)O | 0.551% [at 15.8 µM] (inactive) | –
Clc1ccc(C(Cn2ccnc2)OCc2c(Cl)cccc2Cl)c(Cl)c1 (stereo not given) | 18% [at 35.3 µM] (inactive) | –

SMILES | cytotoxicity increase | Potency
CCOC(=O)[C@@](C)(N)Cc1ccc(O)c(O)c1 | -0.142% [at 35.3 µM] (inactive) | –
O=Cc1ccc(F)cc1 | -6.8% (inactive) | –
CC(C)(C)c1cc(/C=C2\SC(=N)NC2=O)cc(C(C)(C)C)c1O | 20.3% (inactive) | –
Cc1cnccn1 | -4.21% (inactive) | –
CCCSS/C(CCO)=C(\C)N(C=O)Cc1cnc(C)nc1N | -14.2% [at 35.3 µM] (inactive) | –
CCCCCCCC(C)=O | -11.9% (inactive) | –
CC(C)(C)C1=CC(=O)C=C(C(C)(C)C)C1=O | 17% (inactive) | –
O=C1OC(=O)c2cccc3cccc1c23 | -5.85% (inactive) | –
COc1cc(C(=O)NS(=O)(=O)c2ccccc2C)ccc1Cc1cn(C)c2ccc(NC(=O)OC3CCCC3)cc12 | 6.7% [at 35.3 µM] (inactive) | –
CCCCOC(=O)C(C)CC (stereo not given) | -11.1% (inactive) | –
CCCC(C)CCC(C)=O (stereo not given) | 8.85% (inactive) | –
CCCCCCCOC(=O)c1ccc(O)cc1 | – | inactive
O=C1OC(OC(=O)c2cccnc2Nc2cccc(C(F)(F)F)c2)c2ccccc21 (stereo not given) | -0.337% [at 35.3 µM] (inactive) | –
CCO[Si](C)(C)OCC | 16.1% (inactive) | –
CC(=O)C=O | 10.3% (inactive) | –
CCOCN(C(=O)CS(=O)(=O)O)c1c(C)cccc1CC | -5.04% (inactive) | –
Cn1cnc2ncnc(N)c21 | -7.51% [at 35.3 µM] (inactive) | –
O=C(O)Cc1ccc(OCCNC[C@H](O)c2ccccc2)cc1 | -1.38% [at 35.3 µM] (inactive) | –
O=C1c2c(O)ccc(O)c2C(=O)c2c(NCCNCCO)ccc(NCCNCCO)c21 | -41% [at 35.3 µM] (inactive) | –
CCCC(CC)CCCCCCCN (stereo not given) | – | 50.2 µM (active)
